# Laboratory results published in PubChem BioAssay (EPA / NIEHS).
# Records with an inconclusive call do not appear. Activity calls are given as the source filed them. Rule for the calls, unless noted: active = hit-call score of the fitted dose curve at least 0.9, where 1 is the maximum; inactive = score below 0.9.
# Key:
# [1] = target: Glucocorticoid receptor (Homo sapiens) (UniProt P04150); test: ATG_GR_TRANS: Attagene TRANS-FACTORIAL HepG2 Assay for human Glucocorticoid Receptor (GR) (AID 2282978; active = hit-call score of the fitted dose curve at least 0.9, where 1 is the maximum;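 note: activators score as hits since higher reporter transcript over DMSO is fitted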); conditions: HepG2 Attagene TRANS GR reporter, mRNA transcription
# Summary of the method: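 Measurement of GAL4-UAS-driven reporter mRNA in human HepG2 liver cells 24 h post-dosing, using RT-PCR with fluorescent labelling and capillary electrophoresis; the transfected constructs report exogenous NR-GAL4 chimera activity, fitted upward against DMSO.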
# [2] = target: Bile acid receptor (Homo sapiens) (UniProt Q96RI1); test: ATG_FXR_TRANS: Attagene TRANS-FACTORIAL HepG2 Assay for Farnesoid X Receptor (FXR) (AID 2282979; active = hit-call score of the fitted dose curve at least 0.9, where 1 is the maximum;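 note: hits raise reporter mRNA above DMSO so AC50 marks FXR activation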); conditions: HepG2 Attagene TRANS FXR-GAL4 reporter transcription
# Summary of the method: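 HepG2 cells were transiently transfected with GAL4-UAS reporters driven by chimeric NR-Gal4 proteins and dosed for 24 h. Reporter mRNA was quantified by RT-PCR, fluorescent labelling, HpaI digestion and capillary electrophoresis, with gain of signal scored versus DMSO.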
# [3] = target: Oxysterols receptor LXR-alpha (Homo sapiens) (UniProt Q13133); test: ATG_LXRa_TRANS: Attagene TRANS-FACTORIAL HepG2 Assay for human Liver X Receptor alpha (LXRa) (AID 2282980; active = hit-call score of the fitted dose curve at least 0.9, where 1 is the maximum); conditions: HepG2 Attagene TRANS reporter, LXRa transactivation
# Summary of the method: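 HepG2 cells transiently transfected with GAL4-UAS reporter units for chimeric NR-Gal4 proteins, exposed to chemicals for 24 h. Reporter mRNA quantified by RT-PCR and capillary electrophoresis; gain of signal fitted relative to DMSO.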
# [4] = target: Oxysterols receptor LXR-beta (Homo sapiens) (UniProt P55055); test: ATG_LXRb_TRANS: Attagene TRANS-FACTORIAL HepG2 Assay for human Liver X Receptor beta (LXRb) (AID 2282981; active = hit-call score of the fitted dose curve at least 0.9, where 1 is the maximum); conditions: HepG2 Attagene TRANS GAL4-LXRb reporter, mRNA
# Summary of the method: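 HepG2 cells transiently transfected with GAL4-UAS reporter units for chimeric NR-Gal4 proteins, dosed for 24 h. Reporter transcripts measured by RT-PCR and capillary electrophoresis; gain-of-signal fitting relative to DMSO.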
# [5] = ATG_M_32_TRANS: Attagene TRANS-FACTORIAL HepG2 Assay for M32 Transcription Factor (Internal Marker) (AID 2282984; active = hit-call score of the fitted dose curve at least 0.9, where 1 is the maximum;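 note: transcript level of a background control reporter unit measured by RT-PCR and capillary electrophoresis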); conditions: HepG2 Attagene TRANS M32 internal marker reporter
# Summary of the method: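 HepG2 cells transiently transfected with GAL4-UAS reporter units, dosed for 24 hours. Reporter mRNA quantified by RT-PCR, 6-FAM labelling, HpaI digestion and capillary electrophoresis; internal-marker signal fitted upward relative to DMSO.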
# [6] = target: Nuclear receptor subfamily 4 group A member 2 (Homo sapiens) (UniProt P43354); test: ATG_NURR1_TRANS: Attagene TRANS-FACTORIAL HepG2 Assay for human Nuclear Receptor Related Protein 1 (NURR1) (AID 2282985; active = hit-call score of the fitted dose curve at least 0.9, where 1 is the maximum); conditions: HepG2 Attagene TRANS reporter, mRNA readout
# Summary of the method: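 HepG2 cells transiently transfected with NURR1-Gal4 chimera and GAL4-UAS reporter units; after 24 hr compound exposure, reporter mRNA quantified by RT-PCR and capillary electrophoresis; gain of signal fitted against DMSO.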
# [7] = target: Transcriptional activator Myb (Homo sapiens) (UniProt P10242); test: ATG_Myb_CIS: Attagene CIS-FACTORIAL HepG2 Assay for human Myeloblastosis (Myb) Proto-Oncogene Transcription Factor (AID 2282986); conditions: HepG2 Attagene CIS-FACTORIAL Myb reporter transcription; actives raise or lower the signal
# Summary of the method: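 Fluorescence signals from capillary electrophoresis of RT-PCR-amplified reporter cDNA give the read-out. Cells: HepG2 transfected with multiple cis-regulated reporter units. Exposure lasts 24 hours; DMSO defines baseline for gain or loss of signal.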
# [8] = target: Nuclear respiratory factor 1 (Homo sapiens) (UniProt Q16656); test: ATG_NRF1_CIS: Attagene CIS-FACTORIAL HepG2 Assay for human Nuclear Respiratory Factor 1 (NRF1) Orphan Gene (AID 2282987); conditions: HepG2 NRF1 cis-element reporter, Attagene multiplex; actives raise or lower the signal
# Summary of the method: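 Transcriptional reporter readout, one component of a 52-endpoint multiplexed HepG2 panel. Exposure 24 h; mRNA detected via RT-PCR and fluorescent capillary electrophoresis; fitting in both directions against DMSO.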
# [9] = target: Myc proto-oncogene protein (Homo sapiens) (UniProt P01106); test: ATG_Myc_CIS: Attagene CIS-FACTORIAL HepG2 Assay for human Myelocytomatosis (Myc) Proto-Oncogene Transcription Factor (AID 2282990); conditions: HepG2, Attagene cis-reporter transcription factor activity; actives raise or lower the signal
# Summary of the method: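 Read-out: fluorescent reporter mRNA fragments resolved by capillary electrophoresis after RT-PCR. Human HepG2 liver cells carried transfected cis-element reporter units and were dosed for 24 h. Gain or loss of signal fitted relative to DMSO baseline.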
# [10] = ATG_NF_kB_CIS: Attagene CIS-FACTORIAL HepG2 Assay for human Nuclear Factor Kappa B (NF-kB) (AID 2282991); conditions: HepG2 Attagene cis-factorial NF-kB reporter mRNA; actives raise or lower the signal
# Summary of the method: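 HepG2, transient multi-reporter transfection, cis promoter elements (endogenous TFs). 24 h exposure. Total RNA → RT → PCR → 6-FAM label → HpaI → CE. Gain/loss vs DMSO.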
# [11] = ATG_NRF2_ARE_CIS: Attagene CIS-FACTORIAL HepG2 Assay for human Nuclear Factor Erythroid 2 Related Factor 2 (NFR2) response to Antioxidant Response Elements (ARE) (AID 2282992); conditions: HepG2 Attagene ARE/NRF2 reporter, transcription factor activity; actives raise or lower the signal
# Summary of the method: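 HepG2 cells transiently transfected with multiplexed cis-regulated reporter transcription units measure endogenous transcription factor activity. Reporter mRNA at 24 h is quantified by RT-PCR, fluorescent labelling and capillary electrophoresis, with bidirectional fitting relative to DMSO.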
# [12] = target: Cellular tumor antigen p53 (Homo sapiens) (UniProt P04637); test: ATG_p53_CIS: Attagene CIS-FACTORIAL HepG2 Assay for human p53 Transcription Factor (AID 2282994); conditions: HepG2 p53 cis-element reporter, Attagene mRNA; actives raise or lower the signal
# Summary of the method: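 HepG2 cells transiently transfected with multiplexed cis-regulated reporter transcription units read endogenous TF activity. After 24 h compound exposure, reporter mRNA was quantified by RT-PCR, fluorescent labelling, HpaI digestion and capillary electrophoresis; bidirectional fits versus DMSO baseline.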
# [13] = BSK_3C_TissueFactor: BioMAP Diversity Plus: 3C Assay for Tissue Factor Biomarker Activity (AID 2282997); conditions: BioMAP 3C HUVEC, tissue factor biomarker readout; actives raise or lower the signal
# Summary of the method: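 HUVEC were treated 24 h, then surface tissue factor measured by ELISA and fitted bidirectionally against DMSO. Parallel SRB total-protein staining assessed overt cytotoxicity at the same time point.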
# [14] = BSK_3C_uPAR: BioMAP Diversity Plus: 3C Assay for Urokinase-type plasminogen activator receptor (uPAR) Biomarker Activity (AID 2282998); conditions: BioMAP 3C HUVEC, uPAR biomarker ELISA; actives raise or lower the signal
# Summary of the method: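 Endothelial primary cells of human umbilical vein origin received test chemical; 24 h later uPAR was assayed by ELISA. Fitting was bidirectional, DMSO as negative control.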
# [15] = BSK_3C_VCAM1: BioMAP Diversity Plus: 3C Assay for Vascular cell adhesion molecule 1 (VCAM1) Biomarker Activity (AID 2282999); conditions: BioMAP 3C HUVEC, VCAM1 ELISA, cytokine-stimulated; actives raise or lower the signal
# Summary of the method: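 Human umbilical vein endothelial cells (3C system), biomarker read by ELISA 24 h after dosing; bidirectional fit against DMSO baseline. Cytotoxicity tracked by SRB total-protein staining in parallel cultures at biomarker time.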
# [16] = target: Estrogen-related receptor gamma (Homo sapiens) (UniProt P62508); test: ATG_ERRg_TRANS: Attagene TRANS-FACTORIAL HepG2 Assay for human Estrogen-Related Receptor gamma (ERRg) (AID 2282977; active = hit-call score of the fitted dose curve at least 0.9, where 1 is the maximum;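 note: hits increase reporter signal over DMSO so potencies reflect activators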); conditions: HepG2 Attagene TRANS reporter, ERRg transactivation
# Summary of the method: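 Transfect HepG2 with multiple GAL4-UAS reporter transcription units; dose chemicals 24 h; isolate RNA, reverse-transcribe with oligo(dT), PCR-amplify, label with 6-FAM, digest with HpaI; size fragments by capillary electrophoresis. DMSO serves as negative control.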
# [17] = target: Hepatocyte nuclear factor 4-alpha (Homo sapiens) (UniProt P41235); test: ATG_HNF4a_TRANS: Attagene TRANS-FACTORIAL HepG2 Assay for human Hepatocyte Nuclear Factor 4 alpha (HNF4a) (AID 2282982; active = hit-call score of the fitted dose curve at least 0.9, where 1 is the maximum); conditions: HepG2 HNF4a transactivation reporter, mRNA readout
# Summary of the method: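 HepG2 cells transiently transfected with HNF4a-Gal4 chimera and GAL4-UAS reporter units, dosed for 24 h. Reporter mRNA measured by RT-PCR, fluorescent primer extension and capillary electrophoresis; gain-of-signal fitted relative to DMSO.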
# [18] = ATG_M_06_TRANS: Attagene TRANS-FACTORIAL HepG2 Assay for M06 Transcription Factor (Internal Marker) (AID 2282983; active = hit-call score of the fitted dose curve at least 0.9, where 1 is the maximum;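 note: reporter transcript level by RT-PCR then capillary electrophoresis fluorescence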); conditions: HepG2 Attagene TRANS M06 internal marker reporter
# Summary of the method: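 HepG2 cells transiently transfected with GAL4-UAS multiple reporter units, dosed 24 h. Reporter RNA reverse-transcribed, PCR-amplified, 6-FAM-labeled, HpaI-digested and quantified by capillary electrophoresis; this internal-marker signal fitted upward relative to DMSO.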
# [19] = ATG_Oct_MLP_CIS: Attagene CIS-FACTORIAL HepG2 Assay for human Octamer-Binding Transcription Factor (Oct) (AID 2282993); conditions: HepG2 Attagene cis-factorial Oct reporter, mRNA; actives raise or lower the signal
# Summary of the method: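 Cells of the HepG2 line express promoter-controlled reporter sequences whose mRNA levels, after 24 h treatment, are measured by RT-PCR and capillary electrophoresis. Increases and decreases are scored relative to DMSO.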
# [20] = ATG_NFI_CIS: Attagene CIS-FACTORIAL HepG2 Assay for human Nuclear Factor I (NFI) (AID 2282989); conditions: HepG2 cis-regulatory reporter, NFI response element transcription; actives raise or lower the signal
# Summary of the method: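 After transient transfection of HepG2 with cis-promoter reporter constructs and 24 h dosing, RNA is reverse-transcribed, amplified, 6-FAM end-labelled and HpaI-digested before capillary analysis. Bidirectional curve fitting against DMSO.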
# Chain of Hepatocyte nuclear factor 4-alpha (Homo sapiens) (P41235 whole entry, looked up, the tested form may be a part): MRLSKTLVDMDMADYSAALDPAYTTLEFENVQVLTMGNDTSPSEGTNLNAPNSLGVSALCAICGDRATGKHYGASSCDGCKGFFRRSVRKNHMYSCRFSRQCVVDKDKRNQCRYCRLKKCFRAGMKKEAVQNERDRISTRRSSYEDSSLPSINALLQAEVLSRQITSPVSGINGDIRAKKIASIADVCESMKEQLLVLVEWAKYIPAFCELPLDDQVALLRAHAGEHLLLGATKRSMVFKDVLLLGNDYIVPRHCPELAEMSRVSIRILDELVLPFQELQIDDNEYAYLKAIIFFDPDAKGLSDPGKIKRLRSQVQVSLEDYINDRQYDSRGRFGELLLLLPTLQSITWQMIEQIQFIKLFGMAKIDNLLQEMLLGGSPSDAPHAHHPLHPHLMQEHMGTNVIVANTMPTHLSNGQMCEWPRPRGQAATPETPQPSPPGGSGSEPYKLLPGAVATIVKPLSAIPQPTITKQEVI
# Chain of Glucocorticoid receptor (Homo sapiens) (P04150 whole entry, looked up, the tested form may be a part): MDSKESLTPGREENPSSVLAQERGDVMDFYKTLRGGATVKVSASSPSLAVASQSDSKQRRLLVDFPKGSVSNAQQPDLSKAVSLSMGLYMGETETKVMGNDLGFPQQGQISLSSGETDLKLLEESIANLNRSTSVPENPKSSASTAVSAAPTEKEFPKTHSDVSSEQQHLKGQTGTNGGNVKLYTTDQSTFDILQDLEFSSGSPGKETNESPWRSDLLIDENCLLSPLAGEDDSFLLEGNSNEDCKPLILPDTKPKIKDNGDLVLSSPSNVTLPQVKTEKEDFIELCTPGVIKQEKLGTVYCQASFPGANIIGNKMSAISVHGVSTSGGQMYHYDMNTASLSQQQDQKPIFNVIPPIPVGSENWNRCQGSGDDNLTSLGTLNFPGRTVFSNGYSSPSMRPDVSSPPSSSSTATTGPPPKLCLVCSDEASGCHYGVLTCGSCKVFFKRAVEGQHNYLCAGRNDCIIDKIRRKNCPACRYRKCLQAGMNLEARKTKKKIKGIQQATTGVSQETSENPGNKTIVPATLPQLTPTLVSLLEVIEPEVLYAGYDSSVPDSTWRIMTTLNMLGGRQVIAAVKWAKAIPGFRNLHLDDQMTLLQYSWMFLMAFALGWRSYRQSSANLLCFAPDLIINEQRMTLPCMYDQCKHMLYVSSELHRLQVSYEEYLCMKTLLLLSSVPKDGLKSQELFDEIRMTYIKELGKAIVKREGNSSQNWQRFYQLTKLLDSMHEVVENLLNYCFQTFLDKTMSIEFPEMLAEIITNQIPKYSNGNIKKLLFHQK
# Chain of Estrogen-related receptor gamma (Homo sapiens) (P62508 whole entry, looked up, the tested form may be a part): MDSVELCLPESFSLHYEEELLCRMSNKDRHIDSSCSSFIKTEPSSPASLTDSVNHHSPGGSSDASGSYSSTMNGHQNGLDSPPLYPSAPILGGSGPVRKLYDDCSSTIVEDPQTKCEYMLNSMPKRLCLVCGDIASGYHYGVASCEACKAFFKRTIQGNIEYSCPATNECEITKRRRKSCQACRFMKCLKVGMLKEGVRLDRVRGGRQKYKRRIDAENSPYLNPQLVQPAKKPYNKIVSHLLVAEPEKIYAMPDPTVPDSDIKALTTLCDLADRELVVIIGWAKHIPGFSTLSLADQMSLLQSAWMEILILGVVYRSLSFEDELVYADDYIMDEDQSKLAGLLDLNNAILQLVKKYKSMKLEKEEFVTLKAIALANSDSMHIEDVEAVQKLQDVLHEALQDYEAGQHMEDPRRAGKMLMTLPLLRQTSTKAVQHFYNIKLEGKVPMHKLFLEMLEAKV
# Chain of Bile acid receptor (Homo sapiens) (Q96RI1 whole entry, looked up, the tested form may be a part): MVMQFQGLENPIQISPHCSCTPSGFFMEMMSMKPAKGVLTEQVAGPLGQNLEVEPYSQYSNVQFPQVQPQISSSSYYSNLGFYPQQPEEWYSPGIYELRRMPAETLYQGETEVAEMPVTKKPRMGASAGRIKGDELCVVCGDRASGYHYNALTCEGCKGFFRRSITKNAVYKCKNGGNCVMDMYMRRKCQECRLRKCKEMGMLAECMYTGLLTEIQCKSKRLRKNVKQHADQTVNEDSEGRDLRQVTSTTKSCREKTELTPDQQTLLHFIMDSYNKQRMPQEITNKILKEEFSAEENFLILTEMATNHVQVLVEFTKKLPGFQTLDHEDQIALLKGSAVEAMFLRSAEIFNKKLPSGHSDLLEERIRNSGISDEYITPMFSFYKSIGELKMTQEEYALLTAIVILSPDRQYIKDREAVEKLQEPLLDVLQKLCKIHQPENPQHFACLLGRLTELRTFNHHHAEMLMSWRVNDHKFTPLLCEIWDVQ
# Chain of Nuclear respiratory factor 1 (Homo sapiens) (Q16656 whole entry, looked up): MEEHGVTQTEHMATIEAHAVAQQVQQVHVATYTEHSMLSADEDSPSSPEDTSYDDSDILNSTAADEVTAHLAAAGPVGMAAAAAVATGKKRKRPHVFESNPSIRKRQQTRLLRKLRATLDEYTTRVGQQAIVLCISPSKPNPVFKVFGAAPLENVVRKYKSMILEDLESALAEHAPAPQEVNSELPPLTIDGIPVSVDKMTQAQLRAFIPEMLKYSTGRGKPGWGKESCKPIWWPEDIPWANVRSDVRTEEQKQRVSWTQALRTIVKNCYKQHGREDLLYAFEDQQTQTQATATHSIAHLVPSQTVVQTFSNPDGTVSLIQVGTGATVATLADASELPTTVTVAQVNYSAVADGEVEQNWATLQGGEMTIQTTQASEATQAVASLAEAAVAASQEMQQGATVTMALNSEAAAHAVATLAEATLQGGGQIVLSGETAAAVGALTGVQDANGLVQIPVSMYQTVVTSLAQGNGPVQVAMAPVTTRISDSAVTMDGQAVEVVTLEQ
# Chain of Myc proto-oncogene protein (Homo sapiens) (P01106 whole entry, looked up, the tested form may be a part): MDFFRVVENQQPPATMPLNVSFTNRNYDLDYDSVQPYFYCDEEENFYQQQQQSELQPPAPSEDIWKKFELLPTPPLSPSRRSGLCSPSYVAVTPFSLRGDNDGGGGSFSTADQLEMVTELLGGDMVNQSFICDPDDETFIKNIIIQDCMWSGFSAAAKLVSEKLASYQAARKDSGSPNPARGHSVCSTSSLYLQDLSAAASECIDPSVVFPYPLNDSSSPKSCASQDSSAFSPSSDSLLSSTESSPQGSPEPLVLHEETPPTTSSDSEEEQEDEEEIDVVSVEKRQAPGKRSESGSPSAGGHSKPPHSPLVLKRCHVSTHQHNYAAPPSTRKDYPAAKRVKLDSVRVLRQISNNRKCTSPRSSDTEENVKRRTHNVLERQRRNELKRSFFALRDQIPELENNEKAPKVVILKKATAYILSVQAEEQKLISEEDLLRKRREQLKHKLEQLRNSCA
# Chain of Nuclear receptor subfamily 4 group A member 2 (Homo sapiens) (P43354 whole entry, looked up, the tested form may be a part): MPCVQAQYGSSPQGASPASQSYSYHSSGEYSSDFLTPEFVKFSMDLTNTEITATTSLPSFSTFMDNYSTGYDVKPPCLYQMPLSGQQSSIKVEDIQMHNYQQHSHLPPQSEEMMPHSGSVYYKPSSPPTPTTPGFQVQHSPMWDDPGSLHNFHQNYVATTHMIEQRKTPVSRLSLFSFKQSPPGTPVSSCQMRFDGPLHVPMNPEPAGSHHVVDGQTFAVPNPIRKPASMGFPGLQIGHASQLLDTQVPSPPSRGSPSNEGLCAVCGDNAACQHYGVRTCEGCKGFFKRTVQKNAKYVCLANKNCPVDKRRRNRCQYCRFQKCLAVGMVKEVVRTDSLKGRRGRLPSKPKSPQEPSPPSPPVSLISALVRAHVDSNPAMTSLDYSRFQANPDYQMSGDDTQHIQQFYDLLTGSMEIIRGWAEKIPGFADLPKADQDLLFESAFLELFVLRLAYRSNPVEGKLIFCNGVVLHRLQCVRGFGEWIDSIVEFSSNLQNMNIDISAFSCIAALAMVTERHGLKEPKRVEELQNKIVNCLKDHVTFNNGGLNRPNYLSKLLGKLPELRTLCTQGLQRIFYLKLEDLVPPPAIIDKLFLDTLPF
# Chain of Oxysterols receptor LXR-beta (Homo sapiens) (P55055 whole entry, looked up, the tested form may be a part): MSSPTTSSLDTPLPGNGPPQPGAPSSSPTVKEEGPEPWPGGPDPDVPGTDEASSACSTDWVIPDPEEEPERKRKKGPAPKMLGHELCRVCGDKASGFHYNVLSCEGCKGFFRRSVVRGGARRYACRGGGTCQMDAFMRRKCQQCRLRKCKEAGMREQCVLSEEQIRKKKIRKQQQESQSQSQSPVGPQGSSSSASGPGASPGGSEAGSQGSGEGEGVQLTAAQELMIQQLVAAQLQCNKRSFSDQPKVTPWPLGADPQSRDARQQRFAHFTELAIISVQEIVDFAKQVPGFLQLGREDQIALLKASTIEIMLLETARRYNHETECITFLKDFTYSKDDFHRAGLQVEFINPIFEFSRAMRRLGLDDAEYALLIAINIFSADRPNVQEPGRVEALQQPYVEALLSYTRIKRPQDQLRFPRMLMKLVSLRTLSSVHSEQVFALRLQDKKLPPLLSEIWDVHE
# Chain of Transcriptional activator Myb (Homo sapiens) (P10242 whole entry, looked up): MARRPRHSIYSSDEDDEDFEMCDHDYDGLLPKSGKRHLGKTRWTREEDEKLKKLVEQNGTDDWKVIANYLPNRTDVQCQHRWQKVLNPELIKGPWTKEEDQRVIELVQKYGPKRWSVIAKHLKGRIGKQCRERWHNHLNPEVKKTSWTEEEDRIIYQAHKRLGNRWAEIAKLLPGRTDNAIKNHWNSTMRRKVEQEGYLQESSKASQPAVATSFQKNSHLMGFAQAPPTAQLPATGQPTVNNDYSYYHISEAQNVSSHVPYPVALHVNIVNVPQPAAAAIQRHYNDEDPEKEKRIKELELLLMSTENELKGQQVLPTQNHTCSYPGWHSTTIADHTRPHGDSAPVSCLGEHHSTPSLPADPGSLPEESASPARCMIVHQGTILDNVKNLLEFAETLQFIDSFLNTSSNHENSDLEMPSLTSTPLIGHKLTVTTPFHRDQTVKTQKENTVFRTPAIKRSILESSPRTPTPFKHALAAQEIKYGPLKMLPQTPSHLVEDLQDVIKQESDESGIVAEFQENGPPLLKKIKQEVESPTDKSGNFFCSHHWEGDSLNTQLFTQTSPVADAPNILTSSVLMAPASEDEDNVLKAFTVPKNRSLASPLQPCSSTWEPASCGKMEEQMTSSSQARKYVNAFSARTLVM
compound,measurement,setting,value
CCN(CC)c1ccc2c(C)cc(=O)oc2c1,outcome,[1],inactive
same,outcome,[2],inactive
same,AC50,[3],26.2 µM (active)
same,outcome,[4],inactive
same,outcome,[5],inactive
same,outcome,[6],inactive
same,outcome,[7],inactive
same,outcome,[8],inactive
same,outcome,[9],inactive
same,outcome,[10],inactive
same,AC50,[11],59.3 µM (active)
same,outcome,[12],inactive
same,AC50,[13],20 µM (active)
same,outcome,[14],inactive
same,outcome,[15],inactive
CCCCCCCOC(=O)c1ccccc1C(=O)OCCCCCCC,outcome,[16],inactive
same,outcome,[2],inactive
same,outcome,[17],inactive
same,outcome,[18],inactive
same,outcome,[6],inactive
same,outcome,[7],inactive
same,outcome,[8],inactive
same,outcome,[9],inactive
same,outcome,[10],inactive
same,outcome,[11],inactive
same,outcome,[19],inactive
same,outcome,[12],inactive
same,outcome,[13],inactive
same,outcome,[14],inactive
same,outcome,[15],inactive
CC(=O)Nc1ccc(N=Nc2cc(C)ccc2O)cc1,outcome,[16],inactive
same,outcome,[2],inactive
same,outcome,[4],inactive
same,outcome,[17],inactive
same,outcome,[18],inactive
same,outcome,[5],inactive
same,outcome,[6],inactive
same,outcome,[7],inactive
same,AC50,[8],27.1 µM (active)
same,outcome,[20],inactive
same,outcome,[9],inactive
same,outcome,[10],inactive
same,AC50,[11],1.42 µM (active)
same,outcome,[19],inactive
same,outcome,[12],inactive
same,outcome,[13],inactive
same,outcome,[14],inactive
same,AC50,[15],2.69 µM (active)
C=C(C)C(=O)OCCC(F)(F)C(F)(F)C(F)(F)C(F)(F)C(F)(C(F)(F)F)C(F)(F)F,outcome,[1],inactive
same,outcome,[2],inactive
same,outcome,[3],inactive
same,outcome,[4],inactive
same,outcome,[18],inactive
same,outcome,[7],inactive
same,outcome,[8],inactive
same,outcome,[20],inactive
same,outcome,[9],inactive
same,outcome,[10],inactive
same,outcome,[11],inactive
same,outcome,[19],inactive
same,outcome,[12],inactive
same,outcome,[13],inactive
same,outcome,[14],inactive
same,outcome,[15],inactive
C=CC(F)(F)C(F)(F)C(F)(F)C(F)(F)C(F)(F)C(F)(F)C(F)(F)C(F)(F)C=C,outcome,[1],inactive
same,outcome,[2],inactive
same,outcome,[3],inactive
same,outcome,[4],inactive
same,outcome,[5],inactive
same,outcome,[7],inactive
same,outcome,[8],inactive
same,outcome,[20],inactive
same,outcome,[9],inactive
same,outcome,[10],inactive
same,outcome,[11],inactive
same,outcome,[12],inactive
same,outcome,[13],inactive
same,outcome,[14],inactive
same,outcome,[15],inactive
CC(C)c1ccccc1N,outcome,[16],inactive
same,outcome,[17],inactive
same,outcome,[5],inactive
same,outcome,[6],inactive
same,outcome,[7],inactive
same,outcome,[8],inactive
same,outcome,[20],inactive
same,outcome,[9],inactive
same,outcome,[10],inactive
same,outcome,[11],inactive
same,outcome,[19],inactive
same,outcome,[12],inactive
OCC(F)(F)C(F)(F)C(F)(F)F,outcome,[1],inactive
same,outcome,[2],inactive
same,outcome,[3],inactive
same,outcome,[4],inactive
same,outcome,[17],inactive
same,outcome,[18],inactive
same,outcome,[5],inactive
same,outcome,[6],inactive
same,outcome,[7],inactive
same,outcome,[8],inactive
same,outcome,[10],inactive
same,outcome,[11],inactive
same,outcome,[12],inactive
same,outcome,[13],inactive
same,outcome,[14],inactive
same,outcome,[15],inactive
C(=C(c1ccccc1)c1ccccc1)c1ccccc1,outcome,[1],inactive
same,outcome,[2],inactive
same,outcome,[4],inactive
same,outcome,[17],inactive
same,outcome,[18],inactive
same,AC50,[6],26.4 µM (active)
same,outcome,[7],inactive
same,outcome,[8],inactive
same,outcome,[9],inactive
same,outcome,[10],inactive
same,AC50,[11],25.2 µM (active)
same,outcome,[19],inactive
same,outcome,[12],inactive
